# ATXN2 expr inh = Primary qHTS for Inhibitors of ATXN expression; actives 0.72% (n = 360,000); HEK-293 ATXN2-luciferase reporter, luminescence, 24 h; Potency, µM (highest dose often 57 µM), inactives show at the top dose activity change, negative = inhibition, hits mostly inhibitors; further: on the % scale 0 is the no-effect control and ±100 the full control effect; nearly all actives have a fitted effect of over 55% in size
#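 ATXN2-luciferase reporter cells (luciferase flanked by upstream and downstream ATXN2 gene portions) were treated 24 h at 37 °C with compounds at up to 57 uM. SteadyGlo luminescence gave expression; GF-AFC fluorescence gave viability.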
# HT1080NT lethal = qHTS for induction of synthetic lethality in tumor cells producing 2HG: qHTS for the HT-1080-NT fibrosarcoma cell line. actives 1.6% (n = 360,000). HT-1080-NT fibrosarcoma viability, CellTiter-Glo ATP luminescence, 48 h. Potency, µM (doses to about 46.1 µM), inactives show at the top dose activity, negative = less viability, usual class: cytotoxic;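 further: NT is the 2HG producing partner of a matched IDH1 knockdown line; 0% = DMSO-treated cells and -100% = media-only wells without cells; nearly all actives have a fitted effect of over 55% in size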
#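 Toxicity toward the 2HG-producing NT line was scored as %Activity, normalised to DMSO and no-cell wells, from CellTiter-Glo luminescence after 48 hours' treatment.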
# KB-V1 cytotox = qHTS assay for MDR1-selective chemotherapeutics: Primary screen using the drug-selected MDR subline cells KB-V1. actives 3.4% (n = 400,000). Potency, µM (top dose mostly 46.1 µM), hits mostly cytotoxic. KB-V1 MDR cells viability, CellTiter-Glo, 72 h; further: on the % scale 0 is the no-effect control and ±100 the full control effect; nearly all actives have a fitted effect of over 60% in size
#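 Cells of the MDR subline KB-V1 are plated, dosed with compound at multiple concentrations, and incubated 72 h at 37 degrees C; CellTiter-Glo is then added and luminescence read after 10 min.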
# KB-3-1 tox = qHTS assay for MDR1-selective chemotherapeutics: Primary screen using the parental adenocarcinoma cell KB-3-1. KB-3-1 viability, CellTiter-Glo ATP luminescence, 72 h. actives 1.4% (n = 400,000). Potency, µM (titrated, usually from 46.1 µM), hits mostly cytotoxic. AID 1347075, 2019; further: on the % scale 0 is the no-effect control and ±100 the full control effect; nearly all actives have a fitted effect of over 60% in size
#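 Screening of KB-3-1 cells (DMEM, 10% FBS, phenol-red free) ran from lowest to highest compound concentration; after 72 h at 37 °C viability was read luminescently and curves fitted.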
# HT1080 IDH1KD tx = qHTS for induction of synthetic lethality in tumor cells producing 2HG: qHTS for the HT-1080-IDH1KD cell line; AID 686971, 2013; HT-1080 IDH1 knockdown viability, ATP luminescence, 48 h; Potency, µM (doses to about 46.1 µM), without a hit: top-dose activity, negative = toxicity, usual class: cytotoxic; actives 2% (n = 360,000);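 further: 0% = DMSO wells and -100% = cell-free medium wells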
#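 IDH1KD HT-1080 cells, 750/well, RPMI + 5% FBS; compound pinned after 2 h settling; 48 h, 37 °C; CellTiter-Glo luminescence; % activity normalised to DMSO and no-cell wells; curves fitted, classed by r2 and efficacy.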
# ATXN viability = Viability Counterscreen for Primary qHTS for Inhibitors of ATXN expression. S2 cells (HEK-293 line with an ATXN2-luciferase reporter) viability, CellTiter-Fluor protease fluorescence, 24 h. Potency, µM (doses to about 56.7 µM), most hits filed as cytotoxic. actives 0.49% (n = 400,000). AID 651635, 2014; further: nearly all actives have a fitted effect of over 40% in size
# Numbers without * were called inactive; i = inactive; ? = inconclusive; / = not tested or not shown; ! = not active in a repeat. Only some compounds are listed: those with a hit (about 6.2% of all), similar ones and a draw of the others. The call rests on the fitted dose curve; in most records, active means well fitted curve in the direction sought with a large enough effect; inconclusive means small, poorly fitted or top-dose-only effect, or another doubt; inactive means no such curve, though single readings can be large; an effect the other way counts as inactive or inconclusive. Potency means the concentration at half of the fitted maximal effect.
SMILES,ATXN2 expr inh,HT1080NT lethal,KB-V1 cytotox,KB-3-1 tox,HT1080 IDH1KD tx,ATXN viability
CC1(C)CC(=O)C2=C(C1)c1c(ccc3ncccc13)NC2c1cccs1 (stereo unspecified),5%,3.3µM*,5.8µM*,3.7µM*,4.1µM*,?
CCOc1ccccc1-c1cc(C(=O)N/N=C/c2cccnc2)c2ccccc2n1,40%,-26%,i,i,-18%,i
CC(C)CCNC(=O)c1ccc(Cn2c(SCC(=O)NC(C)C)nc3ccccc3c2=O)cc1,2%,/,i,i,/,i
Cc1ccc2c(c1)c1c(c(=O)n(-c3ccccc3C)c(=O)n1CC(=O)NCCC1=CCCCC1)n2C,7%,/,i,i,/,?
COc1cccc(CN2CCN(Cc3cc(OC)c(OC)cc3[N+](=O)[O-])CC2)c1,-11%,7%,21µM*,i,2%,i
O=C(NC(CC(=O)N1CCN(c2ccccc2O)CC1)c1ccccc1)c1ccccc1Cl (stereo unspecified),-23%,-11%,5.8µM*,i,-6%,i
NS(=O)(=O)c1ccc(NC(=O)Nc2ccc(C(F)(F)F)cc2)cc1,-7%,?,i,i,21µM*,i
COc1cc(N2C(=O)CSC23C(=O)N(Cc2cccc(F)c2)c2ccccc23)cc(OC)c1OC (stereo unspecified),-17%,/,i,i,/,i
COc1ccc(CNn2c(-c3cccs3)nc3ccccc3c2=O)cc1OC,-17%,-27%,23µM*,i,-28%,i
CC(=O)NCCNc1nc(NC(C)C)nc2cc(-c3ccccc3)sc12,-21%,-22%,i,i,-25%,i
Cc1cccc(CNC(=O)c2cnn(-c3nccc(-c4cc5ccccc5o4)n3)c2C2CC2)n1,/,/,/,/,/,i
CC(=O)N(c1ccccc1)C1CCCC1,-6%,1%,i,i,0%,i
CN1CCN(c2ccc(-c3cc(NC=O)c4ncc(-c5ccccc5)n4c3)cc2)CC1,?,?,23µM*,i,?,?
COC(=O)c1ccc(CN2C[C@H](Sc3ccccn3)C[C@H]2C(=O)N(C)C)cc1,/,/,/,/,/,i
CN(C(=O)CSc1ncnc2sccc12)C1CCS(=O)(=O)C1 (stereo unspecified),-8%,13%,?,i,-1%,i
COc1ccc(-n2nnnc2C(c2cc3ccccc3o2)N2CCN(C/C=C/c3ccccc3)CC2)cc1 (stereo unspecified),-12%,-16%,i,i,-12%,?
NC(=O)COC(=O)c1cccnc1Nc1ccccc1F,9%,2%,i,i,0%,i
N#C/C(=C/c1ccc(N2CCCCCC2)o1)c1cccc(F)c1,58%,11µM*,15µM*,i,6.3µM*,i
Cc1ccccc1-c1nc(CN2CCC(C(=O)NCCN3CCOCC3)CC2)c(C)o1,-5%,-21%,i,i,-15%,i
CC(=O)OCC1=C(C(=O)O)N2C(=O)C(NC(=O)c3ccc(F)cc3)C2SC1 (stereo unspecified),/,-6%,i,i,-4%,14µM*
Cc1nonc1OCC(C)(COc1nonc1C)NC(=O)c1ccc(Cl)cc1,-20%,?,4.1µM*,?,-28%,i
CCCCN(CC)C(=O)c1c[nH]c2ccc(S(=O)(=O)N(C)c3ccc(Cl)cc3)cc2c1=O,5%,/,i,i,/,i
COC(=O)C1CCCCN1Cc1ccc2c(c1)CN(Cc1cnn(-c3ccccc3)c1)CCO2 (stereo unspecified),/,/,/,/,/,i
O=[N+]([O-])c1ccc2c(c1)c1ccccc1n2CCO,-6%,?,8.2µM*,?,?,/
COc1ccc(CNC(=O)c2ccc3nc(CCc4ccccc4)oc3c2)cc1,7%,/,i,i,/,i
SMILES,ATXN2 expr inh,HT1080NT lethal,KB-V1 cytotox,KB-3-1 tox,HT1080 IDH1KD tx,ATXN viability
CC(=O)c1ccc(-c2ccc(C(=O)NCC3CCCO3)o2)cc1 (stereo unspecified),-6%,0%,i,i,2%,i
O=C(NC1CCN(C(=O)N2c3ccccc3Sc3ccccc32)CC1)c1ccco1,26%,?,i,?,21µM*,?
Cc1ccccc1-n1c(C)nnc1SCC(=O)NCC1CCCO1 (stereo unspecified),3%,?,i,i,22µM*,i
C/C(=N\Nc1nc(N2CCOCC2)nc(N2CCOCC2)n1)c1cccs1,-29%,-8%,i,i,5%,i
CC1(Br)C(Sc2ccccc2[N+](=O)[O-])=Nc2ccccc21 (stereo unspecified),-37%,6.5µM*,?,?,?,?
COc1ccc(-c2nc3nc(C)cc(Nc4ccc(C(C)=O)cc4)n3n2)cc1,8%,/,?,?,/,?
CCOc1ccccc1NC(=O)Nc1nnc(N2CCCCCC2)s1,3%,/,i,i,/,i
COc1ccc(CCN2C(=O)c3ccccc3NC2c2cc(Cl)c(O)c(OC)c2)cc1 (stereo unspecified),3%,1.6µM*,?,?,2.9µM*,i
COc1cc([N+](=O)[O-])ccc1NC(=O)N1CCC2(CC1)Nc1cc(F)ccc1-n1cccc12,/,/,i,i,/,/
O=C(/C=C/c1ccc2c(c1)OCO2)Nc1nc(-c2ccccc2)cs1,-24%,-1%,?,7.3µM*,?,?
CNc1ncnc2sc(-c3ccccc3)cc12,10%,-22%,9.2µM*,?,-17%,i
COC(=O)[C@H](Cc1ccccc1)NC(=O)/C=C/[C@H]1O[C@@H](n2cc(C)c(=O)[nH]c2=O)C[C@@H]1O,3%,17%,i,i,28%,i
O=C(NCc1ccncc1)[C@@H]1CCCN1C(=O)[C@@H]1CCCN1C(=O)c1ccccc1Cl,-8%,2%,i,i,1%,i
Cc1ccccc1-c1noc(-c2cccnc2N(C)Cc2ccc(Cl)cc2)n1,15%,/,?,i,/,i
Cc1ccc(Nc2c(-c3ccncc3)nc3ccc(C)cn23)cc1,-5%,/,i,i,/,?
N=c1c2c(-c3ccccc3)c(-c3ccccc3)oc2ncn1CCCN1CCOCC1,?,-30%,23µM*,?,-22%,?
